Measurements as given in PubChem BioAssay (NCI).
The panel holds about 79,000 compounds, 15% with a hit somewhere; the sample as a whole holds those more often. Values without a mark were called inactive. Active and inactive are the calls of the source. Rule as the data show it: active = growth inhibition above about 70%; inactive = the rest.

Assays:
[1] = NCI Yeast Anticancer Drug Screen. Data for the rad52 strain (AID 147);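 also: 0% = growth of vehicle-treated control cultures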; conditions: S. cerevisiae rad52 mutant growth inhibition, hits give high values
Outline: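 Growth of repair-deficient yeast cells was compared between compound-treated and vehicle-treated cultures to give percent inhibition.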

[2] = NCI Yeast Anticancer Drug Screen. Data for the wt1 strain (AID 149);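 also: 0% = growth of vehicle-treated wt1 cultures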; conditions: S. cerevisiae wt1 strain (SPY 50644) growth inhibition, hits give high values
Outline: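 The wt1 strain was treated with compounds, and growth was compared with vehicle-treated cultures to give inhibition.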

[3] = NCI Yeast Anticancer Drug Screen. Data for the rad50EPP+ strain (AID 151);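 also: 0% = growth of vehicle-treated control cultures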; conditions: S. cerevisiae rad50 mutant strain, hits give high values
Outline: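 Measured: growth inhibition of rad50EPP+ yeast. Reference: vehicle-treated controls. Screen uses strains with defined genetic alterations in DNA damage repair or cell cycle control.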

[4] = NCI Yeast Anticancer Drug Screen. Data for the mgt1 strain (AID 153); conditions: S. cerevisiae mgt1 mutant growth inhibition, hits give high values
Outline: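 Compounds were applied to mgt1 mutant yeast, and growth was then compared against vehicle-treated control cultures to give percent inhibition.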

[5] = NCI Yeast Anticancer Drug Screen. Data for the rad50 strain (AID 155);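 also: 0% = growth of vehicle-only cultures of the same strain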; conditions: S. cerevisiae rad50 strain growth inhibition, hits give high values
Outline: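 Cells are treated with compound, grown, and their growth is then scored against vehicle-only cultures of the same repair-deficient yeast strain.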

[6] = NCI Yeast Anticancer Drug Screen. Data for the mec2-1 strain (AID 157); conditions: S. cerevisiae mec2-1 strain, hits give high values
Outline: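 Compounds were applied to mec2-1 yeast cells. Their growth was then compared with that of vehicle-treated cultures to give growth inhibition.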

[7] = NCI Yeast Anticancer Drug Screen. Data for the rad14 strain (AID 159);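 also: 0% = growth of vehicle-treated control cultures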; conditions: S. cerevisiae rad14 strain growth inhibition, hits give high values
Outline: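 Readout: yeast growth inhibition, referenced to vehicle-only cultures. Strain bears a defined alteration in DNA damage repair.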

[8] = NCI Yeast Anticancer Drug Screen. Data for the sgs1 mgt1 strain (AID 161);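 also: 0% = growth of cultures given vehicle only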; conditions: S. cerevisiae sgs1 mgt1 strain, hits give high values
Outline: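 Yeast cells carrying a defined DNA-repair defect were exposed to test compounds. Growth inhibition was measured relative to vehicle-treated controls.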

[9] = NCI Yeast Anticancer Drug Screen. Data for the CLN2oe strain (AID 163);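 also: 0% = growth of vehicle-only control cultures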; conditions: S. cerevisiae CLN2oe strain, hits give high values
Outline: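 Cells of an engineered yeast line with disturbed cell-cycle regulation are treated with compound. Inhibition of growth is then calculated relative to the vehicle-treated reference.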

[10] = NCI Yeast Anticancer Drug Screen. Data for the cln2 rad14 strain (AID 165);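 also: 0% = growth equal to vehicle treated cultures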; conditions: S. cerevisiae cln2 rad14 strain, hits give high values
Outline: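 Strain: cln2 rad14 yeast, altered in cell cycle control and DNA damage repair. Read-out: growth inhibition vs vehicle.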

[11] = NCI Yeast Anticancer Drug Screen. Data for the bub3 strain (AID 167); conditions: S. cerevisiae bub3 mutant strain, hits give high values
Outline: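 Part of a panel of yeast mutants defective in DNA damage repair or cell cycle regulation. Each strain is grown with compound, and inhibition is calculated relative to solvent-treated cultures.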

[12] = NCI Yeast Anticancer Drug Screen. Data for the wt2 strain (AID 169);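 also: 0% = growth of vehicle-treated yeast cultures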; conditions: S. cerevisiae wt2 strain growth inhibition, hits give high values
Outline: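 Growth of compound-treated yeast is measured and expressed as inhibition relative to vehicle-only controls.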

[13] = NCI Yeast Anticancer Drug Screen. Data for the mlh1 strain (AID 171);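 also: 0% = growth of vehicle-treated control cultures of the same strain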; conditions: S. cerevisiae mlh1 strain growth inhibition, hits give high values
Outline: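 Test agents were incubated with yeast bearing a defined DNA damage repair or cell cycle control alteration; values are growth inhibition normalised to vehicle-treated cultures.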

[14] = NCI Yeast Anticancer Drug Screen. Data for the sgs1 strain (AID 173);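 also: 0% = growth of vehicle-only control cultures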; conditions: S. cerevisiae sgs1 mutant, hits give high values
Outline: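 Strain with an altered DNA repair or cell cycle pathway exposed to compound. Growth then measured. Value = inhibition versus vehicle control.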

[15] = NCI Yeast Anticancer Drug Screen. Data for the mlh1 rad18 strain (AID 175); conditions: S. cerevisiae mlh1 rad18 strain growth inhibition, hits give high values
Outline: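 A repair-deficient yeast strain is exposed to test compound, and growth is scored relative to vehicle-treated controls.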

[16] = NCI Yeast Anticancer Drug Screen. Data for the rad18 strain (AID 177); conditions: S. cerevisiae rad18 mutant growth inhibition, hits give high values
Outline: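 DNA-repair-defective yeast; compound treatment; growth inhibition scored against vehicle.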

[17] = at 5.0 µM (retest, dose inferred, filed as 0.5)
[18] = at 50.0 µM (retest, dose inferred, filed as 5.0)

## ClCCn1c(CCl)nc2ccc(Cl)cc21
[1]; at 1.2 µM
  growth inhibition: -34%
[1]; at 3.7 µM
  growth inhibition: -41%
[1]; at 11.0 µM
  growth inhibition: -8%
[1]; at 33.0 µM
  growth inhibition: 69%
[1]; at 100.0 µM
  growth inhibition: 98% (active)
[2]; at 1.2 µM
  growth inhibition: -52%
[2]; at 3.7 µM
  growth inhibition: -61%
[2]; at 11.0 µM
  growth inhibition: -53%
[2]; at 33.0 µM
  growth inhibition: 52%
[2]; at 100.0 µM
  growth inhibition: 97% (active)
[3]; at 1.2 µM
  growth inhibition: -12%
[3]; at 3.7 µM
  growth inhibition: 6%
[3]; at 11.0 µM
  growth inhibition: 9%
[3]; at 33.0 µM
  growth inhibition: 48%
[3]; at 100.0 µM
  growth inhibition: 91% (active)
[4]; at 1.2 µM
  growth inhibition: -29%
[4]; at 3.7 µM
  growth inhibition: -32%
[4]; at 11.0 µM
  growth inhibition: -16%
[4]; at 33.0 µM
  growth inhibition: 71% (active)
[4]; at 100.0 µM
  growth inhibition: 98% (active)
[5]; at 1.2 µM
  growth inhibition: -20%
[5]; at 3.7 µM
  growth inhibition: -11%
[5]; [17]
  growth inhibition: 19%
[5]; at 11.0 µM
  growth inhibition: -3%
[5]; at 33.0 µM
  growth inhibition: 63%
[5]; [18]
  growth inhibition: 54%
[5]; at 50.0 µM
  growth inhibition: 72.7% (active)
[5]; at 100.0 µM
  growth inhibition: 97% (active)
[6]; at 1.2 µM
  growth inhibition: -27%
[6]; at 3.7 µM
  growth inhibition: -49%
[6]; [17]
  growth inhibition: 18%
[6]; at 11.0 µM
  growth inhibition: -10%
[6]; at 33.0 µM
  growth inhibition: 76% (active)
[6]; [18]
  growth inhibition: 75% (active)
[6]; at 50.0 µM
  growth inhibition: 84% (active)
[6]; at 100.0 µM
  growth inhibition: 95% (active)
[7]; at 1.2 µM
  growth inhibition: -8%
[7]; at 3.7 µM
  growth inhibition: 0%
[7]; at 11.0 µM
  growth inhibition: 10%
[7]; at 33.0 µM
  growth inhibition: 70% (active)
[7]; at 100.0 µM
  growth inhibition: 99% (active)
[8]; [17]
  growth inhibition: 18%
[8]; [18]
  growth inhibition: 73% (active)
[8]; at 50.0 µM
  growth inhibition: 83.6% (active)
[9]; at 1.2 µM
  growth inhibition: 4%
[9]; at 3.7 µM
  growth inhibition: 8%
[9]; at 11.0 µM
  growth inhibition: 34%
[9]; at 33.0 µM
  growth inhibition: 58%
[9]; at 100.0 µM
  growth inhibition: 97% (active)
[10]; [17]
  growth inhibition: 7%
[10]; [18]
  growth inhibition: 7%
[10]; at 50.0 µM
  growth inhibition: 41.2%
[11]; at 1.2 µM
  growth inhibition: -20%
[11]; at 3.7 µM
  growth inhibition: -25%
[11]; [17]
  growth inhibition: 13%
[11]; at 11.0 µM
  growth inhibition: -15%
[11]; at 33.0 µM
  growth inhibition: 60%
[11]; [18]
  growth inhibition: 46%
[11]; at 50.0 µM
  growth inhibition: 81.5% (active)
[11]; at 100.0 µM
  growth inhibition: 96% (active)
[12]; at 1.2 µM
  growth inhibition: -10%
[12]; at 3.7 µM
  growth inhibition: -13%
[12]; at 11.0 µM
  growth inhibition: 8%
[12]; at 33.0 µM
  growth inhibition: 77% (active)
[12]; at 100.0 µM
  growth inhibition: 98% (active)
[13]; at 1.2 µM
  growth inhibition: -30%
[13]; at 3.7 µM
  growth inhibition: -31%
[13]; at 11.0 µM
  growth inhibition: -18%
[13]; at 33.0 µM
  growth inhibition: 67%
[13]; at 100.0 µM
  growth inhibition: 98% (active)
[14]; at 1.2 µM
  growth inhibition: -19%
[14]; at 3.7 µM
  growth inhibition: -31%
[14]; at 11.0 µM
  growth inhibition: 10%
[14]; at 33.0 µM
  growth inhibition: 60%
[14]; at 100.0 µM
  growth inhibition: 98% (active)
[15]; [17]
  growth inhibition: 26%
[15]; [18]
  growth inhibition: 75% (active)
[15]; at 50.0 µM
  growth inhibition: 79% (active)
[16]; at 1.2 µM
  growth inhibition: -29%
[16]; at 3.7 µM
  growth inhibition: -14%
[16]; at 11.0 µM
  growth inhibition: 30%
[16]; at 33.0 µM
  growth inhibition: 78% (active)
[16]; at 100.0 µM
  growth inhibition: 98% (active)
